# Inconclusive results are not listed. A number with no mark means an inactive call. The source made the active and inactive calls. Calls come from the whole dose curve; as a rule, active = well fitted cell-killing curve with a large enough effect; inconclusive = small, poorly fitted or top-dose-only effect, or effect the other way; inactive = flat fitted curve, though single readings scatter.
# Test system: SKOV3
# Test: Primary qHTS to identify gynecologic anti-cancer compounds using libraries of approved drugs and bioactive compounds (AID 1345084); note: nearly all actives have a fitted effect of over 55% in size
# Conditions: Gynecologic cancer cell panel viability, ATPlite luminescence, 48 h; series mostly up to 57.5 µM; activity change, negative = cytotoxicity: at the top concentration
# Method in brief: (§1)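 Five-point cytotoxicity, 48 h drug exposure at 37 C, 5% CO2, on cells seeded 16 h beforehand. ATP content read by ATPlite luminescence.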
# % is set by controls: 0 for no effect and ±100 for the full control effect.
SMILES,outcome,"activity change, negative = cytotoxicity"
CC(NC(C)(C)C)C(=O)c1cccc(Cl)c1 (stereo not given),inactive,
COP(=S)(OC)SCN1C(=O)c2ccccc2C1=O,,-0.424%
CC(C)NC(C)C,,-1.04%
O=C(O)CCCc1ccc(N(CCCl)CCCl)cc1,,-4.18%
Clc1cccc(SC2CCNCC2)n1,,16.1%
CCc1cc2c(s1)-n1c(C)nnc1CN=C2c1ccccc1Cl,,1.67%
NC(=O)c1cc([N+](=O)[O-])cc([N+](=O)[O-])c1,,-6.8%
CN1CC[C@]23c4c5ccc(O)c4O[C@H]2[C@@H](O)C=C[C@H]3[C@H]1C5,,-4.46% [at 116 µM]
Nc1ccccc1,,0%
CNCC(=O)c1ccc(O)c(O)c1,,10.5%
COc1c2c(cc3c1OCO3)CCN(C)C2,,-4.69%
C[C@]12CC[C@@H]3c4ccc(OC(=O)N(CCCl)CCCl)cc4CC[C@H]3[C@@H]1CC[C@@H]2OP(=O)(O)O,,15%
O=C1CN=C(c2ccccc2)c2cc([N+](=O)[O-])ccc2N1,,-4.24%
CC(Cc1ccccc1)NCCn1cnc2c1c(=O)n(C)c(=O)n2C (stereo not given),,3.93% [at 116 µM]
CCN[C@@H](C)Cc1ccccc1,,-2.2% [at 116 µM]
CCC1(c2ccc(N)cc2)CCC(=O)NC1=O (stereo not given),,0%
O=c1c(C2CC(c3ccc(-c4ccc(Br)cc4)cc3)Cc3ccccc32)c(O)sc2ccccc12 (stereo not given),,21.2%
COc1cc(OC)c(OC)cc1C=O,,-6.82% [at 116 µM]
Nc1nc(N)nc(NC2CC2)n1,,-3.36%
O=C(CCCN1CCC2(CC1)C(=O)NCN2c1ccccc1)c1ccc(F)cc1,,0.716%
NCCc1ccc(O)cc1,,-0.247%
C=CCN1C[C@H](C)N([C@H](c2ccc(C(=O)N(CC)CC)cc2)c2cccc(OC)c2)C[C@H]1C,inactive,
[N-]=[N+]=CC(=O)OC[C@H](N)C(=O)O,,12.2%
CC(C)N(CCC(C(N)=O)(c1ccccc1)c1ccccn1)C(C)C (stereo not given),inactive,
CC(C)c1cccc(C(C)C)c1O,,-9.7%
CN1CCC(O)(c2ccc(F)cc2)C(C(=O)c2ccc(F)cc2)C1 (stereo not given),,0%
O=C1c2ccccc2C(=O)c2ccccc21,,2.33% [at 25.3 µM]
COc1ccc2c3c1O[C@H]1[C@H](O)CC[C@H]4[C@@H](C2)N(C)CC[C@@]341,,4.81% [at 116 µM]

# Test system: Tov-21-G
# Test: as above
# Conditions: Gynecologic cancer cell panel viability, ATPlite luminescence, 48 h; series mostly up to 57.5 µM; activity change, negative = cytotoxicity: at the top concentration
# Method in brief: as §1
SMILES,Potency,"activity change, negative = cytotoxicity"
CC(NC(C)(C)C)C(=O)c1cccc(Cl)c1 (stereo not given),inactive,
COP(=S)(OC)SCN1C(=O)c2ccccc2C1=O,,-2.67%
CC(C)(C)c1ccc(O)cc1,,12.2%
CC(C)NC(C)C,,-0.951%
O=C(O)CCCc1ccc(N(CCCl)CCCl)cc1,,-10.1%
Clc1cccc(SC2CCNCC2)n1,,1.69%
CCc1cc2c(s1)-n1c(C)nnc1CN=C2c1ccccc1Cl,,7.47%
NC(=O)c1cc([N+](=O)[O-])cc([N+](=O)[O-])c1,,-4.34%
CN1CC[C@]23c4c5ccc(O)c4O[C@H]2[C@@H](O)C=C[C@H]3[C@H]1C5,,-12.3% [at 116 µM]
NNc1ccccc1,,0.374%
C[C@]12CCC(=O)C=C1CC[C@@H]1[C@@H]2CC[C@@]2(C)[C@H]1CC[C@]2(C)O,,-5.07%
CCCCC/C=C\C/C=C\C/C=C\C/C=C\CCCC(=O)NCC(=O)O,,-12.6%
Nc1ccccc1,,4.54%
CNCC(=O)c1ccc(O)c(O)c1,,11%
COc1c2c(cc3c1OCO3)CCN(C)C2,,-8.02%
CN1C(=O)CCS(=O)(=O)C1c1ccc(Cl)cc1 (stereo not given),,0.637%
C[C@]12CC[C@@H]3c4ccc(OC(=O)N(CCCl)CCCl)cc4CC[C@H]3[C@@H]1CC[C@@H]2OP(=O)(O)O,,5.39%

SMILES,Potency,"activity change, negative = cytotoxicity"
O=C1CN=C(c2ccccc2)c2cc([N+](=O)[O-])ccc2N1,,-12.7%
CC(Cc1ccccc1)NCCn1cnc2c1c(=O)n(C)c(=O)n2C (stereo not given),,5.82% [at 116 µM]
CCN[C@@H](C)Cc1ccccc1,,14.5% [at 116 µM]
CCC1(c2ccc(N)cc2)CCC(=O)NC1=O (stereo not given),,-3.01%
O=C(O)c1ccc(=O)[nH]c1,,7.72%
COc1cc(OC)c(OC)cc1C=O,,7.99% [at 116 µM]
Nc1nc(N)nc(NC2CC2)n1,,11.4%
O=C(CCCN1CCC2(CC1)C(=O)NCN2c1ccccc1)c1ccc(F)cc1,,-23.1%
NCCc1ccc(O)cc1,,-1.03%
C=CCN1C[C@H](C)N([C@H](c2ccc(C(=O)N(CC)CC)cc2)c2cccc(OC)c2)C[C@H]1C,inactive,
[N-]=[N+]=CC(=O)OC[C@H](N)C(=O)O,,-12.6%
CC(C)N(CCC(C(N)=O)(c1ccccc1)c1ccccn1)C(C)C (stereo not given),inactive,
CC(C)c1cccc(C(C)C)c1O,,-0.393%
CN1CCC(O)(c2ccc(F)cc2)C(C(=O)c2ccc(F)cc2)C1 (stereo not given),,0.396%
O=C1c2ccccc2C(=O)c2ccccc21,,-0.464% [at 25.3 µM]
COc1ccc2c3c1O[C@H]1[C@H](O)CC[C@H]4[C@@H](C2)N(C)CC[C@@]341,,-1.27% [at 116 µM]

# Test system: Tov112D
# Test: as above
# Conditions: Gynecologic cancer cell panel viability, ATPlite luminescence, 48 h; series mostly up to 57.5 µM; activity change, negative = cytotoxicity: at the top concentration
# Method in brief: as §1
SMILES,Potency,"activity change, negative = cytotoxicity"
CC(NC(C)(C)C)C(=O)c1cccc(Cl)c1 (stereo not given),inactive,
COP(=S)(OC)SCN1C(=O)c2ccccc2C1=O,,-15%
CC(C)(C)c1ccc(O)cc1,,8.53%
CC(C)NC(C)C,,0.593%
O=C(O)CCCc1ccc(N(CCCl)CCCl)cc1,,3.19%
Clc1cccc(SC2CCNCC2)n1,,-0.223%
CCc1cc2c(s1)-n1c(C)nnc1CN=C2c1ccccc1Cl,,7.11%
NC(=O)c1cc([N+](=O)[O-])cc([N+](=O)[O-])c1,,-7.22%
CN1CC[C@]23c4c5ccc(O)c4O[C@H]2[C@@H](O)C=C[C@H]3[C@H]1C5,,-5.8% [at 116 µM]
NNc1ccccc1,,0.0129%
C[C@]12CCC(=O)C=C1CC[C@@H]1[C@@H]2CC[C@@]2(C)[C@H]1CC[C@]2(C)O,,0.301%
CCCCC/C=C\C/C=C\C/C=C\C/C=C\CCCC(=O)NCC(=O)O,,-0.941%
Nc1ccccc1,,1.51%
CNCC(=O)c1ccc(O)c(O)c1,,4.06%
COc1c2c(cc3c1OCO3)CCN(C)C2,,-12.8%
CN1C(=O)CCS(=O)(=O)C1c1ccc(Cl)cc1 (stereo not given),,6.35%
C[C@]12CC[C@@H]3c4ccc(OC(=O)N(CCCl)CCCl)cc4CC[C@H]3[C@@H]1CC[C@@H]2OP(=O)(O)O,,8.65%

SMILES,Potency,"activity change, negative = cytotoxicity"
O=C1CN=C(c2ccccc2)c2cc([N+](=O)[O-])ccc2N1,,-3.38%
CC(Cc1ccccc1)NCCn1cnc2c1c(=O)n(C)c(=O)n2C (stereo not given),,-5.66% [at 116 µM]
CCN[C@@H](C)Cc1ccccc1,,-18.3% [at 116 µM]
CCC1(c2ccc(N)cc2)CCC(=O)NC1=O (stereo not given),,-11.1%
O=C(O)c1ccc(=O)[nH]c1,,5.12%
O=c1c(C2CC(c3ccc(-c4ccc(Br)cc4)cc3)Cc3ccccc32)c(O)sc2ccccc12 (stereo not given),,-5.44%
COc1cc(OC)c(OC)cc1C=O,,11.3% [at 116 µM]
Nc1nc(N)nc(NC2CC2)n1,,-6.38%
O=C(CCCN1CCC2(CC1)C(=O)NCN2c1ccccc1)c1ccc(F)cc1,,-4.39%
NCCc1ccc(O)cc1,,-1.81%
C=CCN1C[C@H](C)N([C@H](c2ccc(C(=O)N(CC)CC)cc2)c2cccc(OC)c2)C[C@H]1C,inactive,
[N-]=[N+]=CC(=O)OC[C@H](N)C(=O)O,,-6.88%
CC(C)N(CCC(C(N)=O)(c1ccccc1)c1ccccn1)C(C)C (stereo not given),inactive,
CC(C)c1cccc(C(C)C)c1O,,-3.09%
CN1CCC(O)(c2ccc(F)cc2)C(C(=O)c2ccc(F)cc2)C1 (stereo not given),,0.0828%
O=C1c2ccccc2C(=O)c2ccccc21,,5.26% [at 25.3 µM]
COc1ccc2c3c1O[C@H]1[C@H](O)CC[C@H]4[C@@H](C2)N(C)CC[C@@]341,,-7.16% [at 116 µM]
